Tested on: Vero E6 infected with SARS-CoV-2
Assay: inhibition of SARS-CoV-2 cytopathic effect; higher = more antiviral protection, active = above 15
Conditions: 48 h

Measured: inhibition of SARS-CoV-2 cytopathic effect

Cc1ncc([N+](=O)[O-])n1CC(C)O (stereo not given) [secnidazole]
inactive: 1 nM -4.41% | 8.33 nM -8.4% | 100 nM -5.52% | 833.33 nM -10.4% | 10000 nM -9.47%

O=C(c1ccc(F)cc1)C1CCN(CCCCc2ccccc2)CC1 [4-(4-fluorobenzoyl)-1-(4-phenylbutyl)-piperidine]
inactive: 1 nM -4.06% | 8.33 nM -1.58% | 100 nM -0.19% | 833.33 nM 1.25% | 10000 nM -4.47%

Cc1nc(N)sc1-c1ccnc(Nc2ccc(N3CCOCC3)cc2)n1
inactive: 1 nM 0.34% | 8.33 nM 0.72% | 100 nM 0.35% | 833.33 nM 2.13% | 10000 nM 2.1%

O=C(c1c(F)ccc(NS(=O)(=O)N2CC[C@@H](F)C2)c1F)c1c[nH]c2ncc(-c3cnc(C4CC4)nc3)cc12
inactive: 1 nM 3.26% | 8.33 nM -1.73% | 100 nM -2.71% | 833.33 nM -1.89% | 10000 nM -5.07%

O=S(=O)(O)c1cc(O)ccc1O [etamsylate]
inactive: 1 nM 0.18% | 8.33 nM -1.16% | 100 nM -0.81% | 833.33 nM 0.23% | 10000 nM 1.8%

COc1ccc2c(c1)/C(=C/c1cnc[nH]1)C(=O)N2
inactive: 1 nM 0.21% | 8.33 nM -1.7% | 100 nM -1.87% | 833.33 nM 4.89% | 10000 nM 6.28%

COC[C@H](NC(=O)c1cnc(C)s1)C(=O)N[C@@H](COC)C(=O)N[C@@H](Cc1ccccc1)C(=O)[C@@]1(C)CO1 [oprozomib]
active: 100 nM 38.6% | 833.33 nM 34.5% | 10000 nM 24.7%
inactive: 1 nM 0.33% | 8.33 nM 3.66%

NCCCC[C@H](NC(=O)[C@@H]1CCCN1C(=O)[C@@H]1CSSC[C@H](NC(=O)CNC(=O)CNC(=O)CN)C(=O)N[C@@H](Cc2ccc(O)cc2)C(=O)N[C@@H](Cc2ccccc2)C(=O)N[C@@H](CCC(N)=O)C(=O)N[C@@H](CC(N)=O)C(=O)N1)C(=O)NCC(N)=O [terlipressin]
inactive: 1 nM 2.67% | 8.33 nM 0.07% | 100 nM 0.5% | 833.33 nM -0.07% | 10000 nM 0.72%

CC[N+](CC)(CCCNC1=CC(=O)C(NCCC[N+](CC)(CC)Cc2ccccc2)=CC1=O)Cc1ccccc1 [benzoquinonium-dibromide]
inactive: 1 nM -1.79% | 8.33 nM 1.05% | 100 nM -2.22% | 833.33 nM 0.21% | 10000 nM -1.78%

O=C(CCN1CCN(C(=O)OCc2cc(Cl)cc(Cl)c2)CC1)c1ccc2[nH]c(=O)oc2c1
inactive: 1 nM 3.18% | 8.33 nM 5.29% | 100 nM 2.77% | 833.33 nM 4.56% | 10000 nM 1.71%

S=C(NCc1ccc2c(c1)OCO2)N1CCN(c2ncnc3c2oc2ccccc23)CC1 [amuvatinib]
inactive: 1 nM 3.11% | 8.33 nM -0.46% | 100 nM 1.46% | 833.33 nM 2.33% | 10000 nM -1.9%

Nc1nc2c(c(N3CCNCC3)n1)CCC1=C2[C@@H]2CCCC[C@@H]2O1
inactive: 1 nM 1.61% | 8.33 nM 0.48% | 100 nM 1.56% | 833.33 nM 2.05% | 10000 nM -2.01%

C[C@H]1[C@H](C)CC[C@]2(C(=O)O)CC[C@]3(C)C(=CC[C@@H]4[C@@]5(C)C[C@@H](O)[C@H](O)[C@@](C)(CO)[C@@H]5CC[C@]43C)[C@H]12 [asiatic-acid]
inactive: 1 nM -2.75% | 8.33 nM -0.62% | 100 nM -0.32% | 833.33 nM 1.12% | 10000 nM -3.69%

CN1C[C@H](CNC(=O)OCc2ccccc2)C[C@@H]2c3cccc4c3c(cn4C)C[C@H]21 [metergoline]
inactive: 1 nM -10.3% | 8.33 nM -6.82% | 100 nM -4.21% | 833.33 nM -6.12% | 10000 nM -2.89%

O=C(O)c1cc(O)c2c(c1)[C@H]([C@H]1c3cc(C(=O)O)cc(O)c3C(=O)c3c(O[C@@H]4O[C@H](CO)[C@@H](O)[C@H](O)[C@H]4O)cccc31)c1cccc(O[C@@H]3O[C@H](CO)[C@@H](O)[C@H](O)[C@H]3O)c1C2=O [sennoside-A]
inactive: 1 nM -3.2% | 8.33 nM 0% | 100 nM 0.82% | 833.33 nM 0.38% | 10000 nM -2.08%

C[C@]12CC[C@H]3[C@@H](CCC4=CC(=O)CC[C@@]43C)[C@@H]1CC[C@@H]2O
inactive: 1 nM 0.04% | 8.33 nM 2.66% | 100 nM 3.91% | 833.33 nM -1.25% | 10000 nM -0.6%

— the supplement of paper PMC13380429
